Results as given in PubChem BioAssay.
For part of these data: Potency and affinity values are given separately. Calls of active or inactive are those of the source.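 How the source made its calls, unless noted: active means calcium signal ratio cut to more than 3 SD under the fully stimulated control mean yet still positive, in both repeats and the primary screen; inactive means the rest.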

How the values were obtained:
[1] = tested on: TRPC4 beta (transient receptor potential cation channel C4), mouse; assay: activators of mouse TRPC4 channel, confirmation, cell-based, Fluo4 calcium, HEK293 TRPC4beta/mu-opioid, duplicates, 10 µM (AID 2426;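 active means fluorescence ratio normalized to control raised more than 50% in primary screen plus both repeat runs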); details: Fluo4 calcium fluorescence, at 10 µM; stronger effect = higher value
[2] = tested on: transient receptor potential cation channel C4 beta (TRPC4), mouse; assay: activators of mouse TRPC4 channel, confirmation, cell-based, second round, Fluo4, HEK293 TRPC4beta/mu-opioid, 1 µM (AID 2461;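 active means primary screen active and over 50% activation in each of two duplicate runs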); details: Fluo4 calcium fluorescence, at 1 µM; stronger effect = higher value
[3] = tested on: TRPC4 (transient receptor potential cation channel C4 beta), mouse; assay: positive allosteric modulators of mouse TRPC4, confirmation, cell-based, second round, Fluo-4, HEK293 TRPC4beta/mu-opioid, 1 µM (AID 2554;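 active means primary screen hit whose fluorescence ratio, in both repeats, exceeds the weak agonist control mean by 3 SD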); details: DAMGO EC20, Fluo-4 calcium flux, at 1 µM; stronger effect = higher value
[4] = tested on: TRPC4 beta (transient receptor potential cation channel C4), mouse; assay: positive allosteric modulators of mouse TRPC4, confirmation, cell-based, Fluo-4, HEK293 TRPC4beta/mu-opioid (AID 2555;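 active means primary screen hit whose calcium fluorescence ratio, in both repeats, exceeds the weak agonist control mean by 3 SD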); details: DAMGO EC20, Fluo-4 calcium flux, at 10 µM; stronger effect = higher value
[5] = target: Short transient receptor potential channel 4 (Mus musculus) (UniProt Q9QUQ5); assay: inhibitors of mouse TRPC4 channel, confirmation, cell-based, Fluo4, HEK293 TRPC4beta/mu-opioid (AID 2636;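 active means calcium signal cut by more than 3 SD below the full-agonist control yet still positive, in both repeats and the earlier primary screen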); details: DAMGO, Fluo4 calcium flux, at 10 µM; stronger effect = higher value
[6] = target: Short transient receptor potential channel 4 (Mus musculus) (UniProt Q9QUQ5); assay: inhibitors of mouse TRPC4 channel, confirmation, cell-based, second round, Fluo4, HEK293 TRPC4beta/mu-opioid, 1 µM (AID 2637); details: Fluo4 calcium flux, DAMGO, at 1 µM; stronger effect = higher value
[7] = target: Short transient receptor potential channel 4 (Mus musculus) (UniProt Q9QUQ5); assay: mouse TRPC4 channel activators, dose response, cell-based, HEK293 TRPC4/mu-opioid, Fluo-4 calcium (AID 434937;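 active means primary screen activator hit with a dose response curve and TRPC4 channel activation at any tested dose; inactive means no activation, no dose response, or not a primary hit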)
[8] = target: Short transient receptor potential channel 4 (Mus musculus) (UniProt Q9QUQ5); assay: TRPC4 positive allosteric modulators, dose response, cell-based, HEK293 TRPC4/mu-opioid, Fluo-4 calcium, EC20 DAMGO (AID 434941;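 active means earlier screen potentiator hit that boosts the TRPC4 ion channel at some dose, with a dose response; inactive means no potentiation, no dose response, or not a prior hit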;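 further: calcium entry triggered by an EC20 dose of DAMGO at the co-expressed mu-opioid receptor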)
[9] = target: Short transient receptor potential channel 4 (Mus musculus) (UniProt Q9QUQ5); assay: mouse TRPC4 channel inhibitors, dose response, cell-based, HEK293 TRPC4/mu-opioid, Fluo-4 calcium (AID 434942;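 active means primary screen inhibitor hit that blocks the TRPC4 channel at some tested dose, yielding a dose curve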)
[10] = target: Short transient receptor potential channel 6 (Mus musculus) (UniProt Q61143); assay: inhibition of mouse TRPC6 channel, confirmation, selectivity assay for TRPC4 inhibitor project, cell-based, HEK293, membrane potential dye, duplicate (AID 434948;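 active means active in primary screen and both duplicates, each dropping signal beyond three positive-control SD with fluorescence still positive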); details: HEK293 TRPC6, membrane potential dye fluorescence, at 10 µM, stimulated with maximal-effect acetylcholine; stronger effect = higher value
[11] = target: Short transient receptor potential channel 6 (Mus musculus) (UniProt Q61143); assay: activation of mouse TRPC6 channel, confirmation, selectivity assay for TRPC4 activator project, cell-based, HEK293, membrane potential dye, duplicate (AID 434950;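 active means membrane potential signal rise above negative control mean plus 3 SD in both duplicates, also active in the earlier TRPC4 screen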); details: HEK293 TRPC6, membrane potential fluorescence, at 10 µM; stronger effect = higher value
[12] = target: Short transient receptor potential channel 6 (Mus musculus) (UniProt Q61143); assay: TRPC6 potentiation by TRPC4 potentiator hits, confirmation, selectivity assay for TRPC4 potentiator project, HEK293 cells, membrane potential dye, duplicate (AID 434952;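 active means compound raising the membrane signal above positive-control mean plus 3 SD in both repeats, and a primary screen hit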); details: HEK293 TRPC6, membrane potential dye fluorescence, at 10 µM, maximal acetylcholine added after compound; stronger effect = higher value
[13] = target: Short transient receptor potential channel 4 (Mus musculus) (UniProt Q9QUQ5); assay: calcium flux activators in TRPC4/5HT1a cells, counter-screen for TRPC4 activator project, cell-based, second counter screen, HEK293 TRPC4/5HT1a, Fluo-4 (AID 434977;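 active means calcium signal rise above buffer-control mean plus 5 SD in both duplicates, and also a hit in the primary screen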); details: Fluo-4 calcium flux, at 10 µM; stronger effect = higher value
[14] = calcium flux inhibitors in TRPC4/5HT1a cells, confirmation, counter-screen for TRPC4 inhibitor project, cell-based, second counter screen, HEK293 TRPC4/5HT1a, Fluo-4 (AID 434978;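 active means primary screen active whose calcium signal fell more than 3 SD beyond the full-serotonin control mean in both duplicate plates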;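 further: serotonin given first at submaximal then at maximal dose after compound preincubation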); details: Fluo-4 calcium flux, at 10 µM, serotonin added to trigger calcium flux; stronger effect = higher value
[15] = tested on: TRPC4 (mouse), co-expressed with 5HT1a in HEK293; assay: calcium flux potentiators in TRPC4/5HT1a cells, confirmation, counter-screen for TRPC4 potentiator project, cell-based, second counter screen, HEK293 TRPC4/5HT1a, Fluo-4 (AID 434979;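 active means signal rise over 3 SD above mean of control wells given weak agonist, in both repeats and first screen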); details: Fluo-4 calcium flux, at 10 µM, serotonin added at its EC20 dose; stronger effect = higher value
[16] = calcium flux activation in mu-opioid HEK293 cells, confirmation, counter-screen for TRPC4 activator project, cell-based, HEK293 mu-opioid receptor line (AID 449723;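 active means hit in primary screen, with calcium signal over 5 SD above buffer well mean in both duplicates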;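 further: counter screen cells carry the mu-opioid receptor alone and lack TRPC4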); details: Fluo-4 calcium fluorescence, at 10 µM; stronger effect = higher value
[17] = calcium flux enhancement in mu-opioid HEK293 cells, confirmation, counter-screen for TRPC4 allosteric potentiator project, cell-based, HEK293 mu-opioid receptor line (AID 449724;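 active means calcium signal rise more than 3 SD above the low-dose agonist control mean, in both duplicate plates and the primary screen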); details: Fluo-4 calcium flux, at 10 µM, compound added before EC20 DAMGO stimulus; stronger effect = higher value

Short transient receptor potential channel 6 (Mus musculus), sequence (Q61143 whole entry, looked up): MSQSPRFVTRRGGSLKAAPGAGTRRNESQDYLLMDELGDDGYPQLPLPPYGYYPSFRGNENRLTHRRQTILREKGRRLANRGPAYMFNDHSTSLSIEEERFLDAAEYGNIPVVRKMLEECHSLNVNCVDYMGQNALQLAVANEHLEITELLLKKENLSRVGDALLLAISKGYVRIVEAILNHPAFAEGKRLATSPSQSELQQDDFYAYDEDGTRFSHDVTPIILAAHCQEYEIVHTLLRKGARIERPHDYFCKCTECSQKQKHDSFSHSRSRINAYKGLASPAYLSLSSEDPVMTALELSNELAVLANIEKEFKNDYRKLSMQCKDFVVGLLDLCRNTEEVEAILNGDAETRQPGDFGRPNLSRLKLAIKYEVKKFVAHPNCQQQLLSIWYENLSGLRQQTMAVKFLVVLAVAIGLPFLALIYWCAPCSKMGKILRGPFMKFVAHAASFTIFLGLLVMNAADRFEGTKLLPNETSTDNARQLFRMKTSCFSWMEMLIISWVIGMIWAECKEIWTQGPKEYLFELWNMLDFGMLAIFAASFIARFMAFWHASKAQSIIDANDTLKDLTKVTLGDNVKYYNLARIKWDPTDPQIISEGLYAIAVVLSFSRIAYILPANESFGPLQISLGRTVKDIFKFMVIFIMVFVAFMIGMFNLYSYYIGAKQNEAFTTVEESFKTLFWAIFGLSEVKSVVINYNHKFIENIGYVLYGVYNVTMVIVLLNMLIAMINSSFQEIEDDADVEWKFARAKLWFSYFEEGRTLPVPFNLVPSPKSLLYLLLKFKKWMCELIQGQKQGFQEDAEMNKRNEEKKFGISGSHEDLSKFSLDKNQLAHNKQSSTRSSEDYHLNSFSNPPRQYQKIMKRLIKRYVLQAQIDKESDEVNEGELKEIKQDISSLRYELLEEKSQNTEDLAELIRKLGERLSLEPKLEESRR
Short transient receptor potential channel 4 (Mus musculus), sequence (Q9QUQ5 whole entry, looked up): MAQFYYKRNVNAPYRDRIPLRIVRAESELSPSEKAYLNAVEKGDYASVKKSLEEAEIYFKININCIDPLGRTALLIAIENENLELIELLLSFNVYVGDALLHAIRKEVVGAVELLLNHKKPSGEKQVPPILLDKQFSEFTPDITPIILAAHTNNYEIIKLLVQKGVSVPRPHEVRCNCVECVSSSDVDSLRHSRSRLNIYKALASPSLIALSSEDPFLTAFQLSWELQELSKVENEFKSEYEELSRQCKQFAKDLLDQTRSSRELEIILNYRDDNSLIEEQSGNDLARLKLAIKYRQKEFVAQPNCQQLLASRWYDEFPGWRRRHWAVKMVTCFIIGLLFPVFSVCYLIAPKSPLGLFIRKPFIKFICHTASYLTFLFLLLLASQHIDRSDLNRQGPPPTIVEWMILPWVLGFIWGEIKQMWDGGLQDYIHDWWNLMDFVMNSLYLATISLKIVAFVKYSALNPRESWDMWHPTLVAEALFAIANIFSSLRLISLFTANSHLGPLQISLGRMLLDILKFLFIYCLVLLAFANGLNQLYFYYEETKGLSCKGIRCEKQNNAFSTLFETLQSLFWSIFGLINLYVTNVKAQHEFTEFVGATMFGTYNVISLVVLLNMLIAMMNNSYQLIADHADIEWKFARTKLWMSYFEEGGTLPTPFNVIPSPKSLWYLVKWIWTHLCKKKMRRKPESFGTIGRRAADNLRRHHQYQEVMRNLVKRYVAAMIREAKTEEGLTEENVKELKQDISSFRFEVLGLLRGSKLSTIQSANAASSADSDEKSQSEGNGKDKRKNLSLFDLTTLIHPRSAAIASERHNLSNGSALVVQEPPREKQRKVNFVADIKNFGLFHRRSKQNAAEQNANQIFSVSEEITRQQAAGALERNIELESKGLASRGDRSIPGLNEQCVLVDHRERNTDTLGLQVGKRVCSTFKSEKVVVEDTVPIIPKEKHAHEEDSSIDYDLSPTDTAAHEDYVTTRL

O=c1[nH][nH]c(-c2ccccc2)c1C=Nc1ccc(F)cc1F
inactive: outcome [1] | outcome [2] | outcome [3] | outcome [5] | outcome [6] | outcome [7] | outcome [8] | outcome [9] | outcome [10] | outcome [11] | outcome [12] | outcome [13] | outcome [14] | outcome [16] | outcome [17]
active: potentiation [4] 119% | potentiation [15] 86%

COc1ccc(NS(=O)(=O)c2cccc(C(=O)N3CCN(Cc4cc(OC)ccc4OC)CC3)c2)cc1
inactive: outcome [1] | outcome [2] | outcome [3] | outcome [4] | outcome [5] | outcome [6] | outcome [7] | outcome [8] | outcome [9] | outcome [10] | outcome [11] | outcome [12] | outcome [13] | outcome [14] | outcome [15] | outcome [16] | outcome [17]

O=C(COc1coc(CN2CCN(c3ccccc3F)CC2)cc1=O)Nc1ccccc1
inactive: outcome [1] | outcome [2] | outcome [3] | outcome [4] | outcome [5] | outcome [6] | outcome [7] | outcome [8] | outcome [9] | outcome [10] | outcome [11] | outcome [12] | outcome [13] | outcome [14] | outcome [15] | outcome [16] | outcome [17]

CSc1nnc(Cc2sc(-c3ccccc3)nc2-c2ccccc2)o1
active: potentiation [15] 23.3%
inactive: outcome [1] | outcome [2] | outcome [3] | outcome [4] | outcome [5] | outcome [6] | outcome [7] | outcome [8] | outcome [9] | outcome [10] | outcome [11] | outcome [12] | outcome [13] | outcome [14] | outcome [16] | outcome [17]

CCCn1c(=O)c(C(=O)NCC2CCCO2)c(O)c2ccccc21 (stereo not given)
inactive: outcome [1] | outcome [2] | outcome [5] | outcome [6] | outcome [7] | outcome [8] | outcome [9] | outcome [10] | outcome [11] | outcome [12] | outcome [13] | outcome [14] | outcome [16] | outcome [17]
active: potentiation [3] 16% | potentiation [4] 11% | potentiation [15] 7.45%

COc1ccc(/C=C2/SC(=S)N(NS(=O)(=O)c3ccc(C)cc3)C2=O)cc1
inactive: outcome [1] | outcome [2] | outcome [3] | outcome [4] | outcome [5] | outcome [6] | outcome [7] | outcome [8] | outcome [9] | outcome [10] | outcome [11] | outcome [12] | outcome [13] | outcome [14] | outcome [15] | outcome [16] | outcome [17]

C/C(=N/OCO/N=C(/C)c1ccc(F)cc1)c1ccc(F)cc1
inactive: outcome [1] | outcome [2] | outcome [3] | outcome [4] | outcome [5] | outcome [6] | outcome [7] | outcome [8] | outcome [9] | outcome [10] | outcome [11] | outcome [12] | outcome [13] | outcome [14] | outcome [15] | outcome [16] | outcome [17]

CCOC(=O)c1sc2nc(CC(=O)OC)nc(NCc3ccc(F)cc3)c2c1C
inactive: outcome [1] | outcome [2] | outcome [3] | outcome [4] | outcome [5] | outcome [6] | outcome [7] | outcome [8] | outcome [9] | outcome [10] | outcome [11] | outcome [12] | outcome [13] | outcome [14] | outcome [15] | outcome [16] | outcome [17]

O=C(NC1CCN(Cc2ccccc2)CC1)c1cccc(S(=O)(=O)Nc2cc(C(F)(F)F)ccc2Cl)c1
inactive: outcome [1] | outcome [2] | outcome [4] | outcome [5] | outcome [6] | outcome [7] | outcome [8] | outcome [9] | outcome [10] | outcome [11] | outcome [12] | outcome [13] | outcome [14] | outcome [16] | outcome [17]
active: potentiation [3] 13% | potentiation [15] 22.2%

CCOC(=O)c1cnc2ccc(Cl)cc2c1NCCN(C)C
inactive: outcome [1] | outcome [2] | outcome [3] | outcome [4] | outcome [5] | outcome [6] | outcome [7] | outcome [8] | outcome [9] | outcome [10] | outcome [11] | outcome [12] | outcome [13] | outcome [14] | outcome [15] | outcome [16] | outcome [17]

Cc1ccc(Cl)cc1N1CCN(Cc2nc3c(c(=O)[nH]c(=O)n3C)n2Cc2ccccc2F)CC1
active: potentiation [15] 25.8%
inactive: outcome [1] | outcome [2] | outcome [3] | outcome [4] | outcome [5] | outcome [6] | outcome [7] | outcome [8] | outcome [9] | outcome [10] | outcome [11] | outcome [12] | outcome [13] | outcome [14] | outcome [16] | outcome [17]

Cc1ccc(-c2c(C(=O)N/N=C/c3ccc(OC(C)C)cc3)nnn2-c2nonc2N)cc1
active: potentiation [15] 19.3%
inactive: outcome [1] | outcome [2] | outcome [3] | outcome [4] | outcome [5] | outcome [6] | outcome [7] | outcome [8] | outcome [9] | outcome [10] | outcome [11] | outcome [12] | outcome [13] | outcome [14] | outcome [16] | outcome [17]

CCN(CC)CCN(Cc1cc2ccc(C)cc2[nH]c1=O)C(=S)Nc1ccccc1C(=O)OC
active: inhibition [5] 85%
inactive: outcome [1] | outcome [2] | outcome [3] | outcome [4] | outcome [6] | outcome [7] | outcome [8] | outcome [9] | outcome [10] | outcome [11] | outcome [12] | outcome [13] | outcome [14] | outcome [15] | outcome [16] | outcome [17]

O=S(=O)(Cc1ccccc1)N1CCC(c2nc(-c3cccs3)no2)CC1
inactive: outcome [1] | outcome [2] | outcome [3] | outcome [5] | outcome [6] | outcome [7] | outcome [8] | outcome [9] | outcome [10] | outcome [11] | outcome [12] | outcome [13] | outcome [14] | outcome [16] | outcome [17]
active: potentiation [4] 13% | potentiation [15] 11.4%

CCOc1cc(/C=C2\CN(CC)C/C(=C\c3ccc(O)c(OCC)c3)C2=O)ccc1O
inactive: outcome [1] | outcome [2] | outcome [3] | outcome [4] | outcome [5] | outcome [6] | outcome [7] | outcome [8] | outcome [9] | outcome [10] | outcome [11] | outcome [12] | outcome [13] | outcome [14] | outcome [15] | outcome [16] | outcome [17]
